Mtb BioA inh – inhibitors of Mycobacterium tuberculosis BioA enzyme; purified M. tuberculosis BioA enzyme, plate reader; inhibition, % at 9.99 µM; 360,000 compounds, 0.096% hits; in the data active = inhibition above about 40%
VHR inh abs – inhibitors of human VHR1 phosphatase (DUSP3); P51452; recombinant VHR phosphatase, pNPP absorbance; inhibition, % at 13.3 µM; 290,000 compounds, 0.52% hits; AID 1654; in the data active = inhibition above about 50%
Target sequence (P51452 whole entry, looked up): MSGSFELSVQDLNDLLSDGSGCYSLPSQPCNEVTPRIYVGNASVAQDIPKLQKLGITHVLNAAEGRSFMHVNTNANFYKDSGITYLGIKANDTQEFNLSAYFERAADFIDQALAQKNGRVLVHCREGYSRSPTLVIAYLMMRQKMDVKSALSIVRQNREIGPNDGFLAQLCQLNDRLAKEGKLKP
MazF activator – activators of E. coli MazEF toxin-antitoxin RNase. P0AE70. FAM/BHQ RNA-DNA oligo cleavage fluorescence, 5 h. activation, % at 20 µM. 350,000 compounds, 0.32% hits; in the data active = activation above about 50%
Target sequence (P0AE70 whole entry, looked up): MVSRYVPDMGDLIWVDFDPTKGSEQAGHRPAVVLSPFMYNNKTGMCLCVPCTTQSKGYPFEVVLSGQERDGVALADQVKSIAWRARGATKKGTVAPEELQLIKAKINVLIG
TcdB inh – TcdB glycohydrolase inhibition. P18177. TcdB glycohydrolase enzymatic assay, plate reader. inhibition, % at 9.99 µM. 350,000 compounds, 0.24% hits; in the data active = inhibition above about 10%
Yp Topo-I inh – Y. pestis Topo-I inhibition via cleavage products; Y. pestis Topo-I cleavage product accumulation, plate reader; activity, % at 10 µM; 360,000 compounds, 0.064% hits; in the data active = activity above about 50%, passing the limit was not always enough
FadD28 binding – M. tuberculosis FadD28 bisubstrate binding inhibition; 360,000 compounds, 0.22% hits; inhibition, % at 12.5 µM; FadD28 bisubstrate probe binding, fluorescence polarization; AID 588549; in the data active = inhibition above about 8.5%, passing the limit was not always enough
Active calls of the source: *; . = no result shown; + = active, no number. Shown are actives, neighbours in structure and some others; about 1% of the full set was active somewhere.

SMILES	Mtb BioA inh	VHR inh abs	MazF activator	TcdB inh	Yp Topo-I inh	FadD28 binding
N#Cc1ccc(-c2ccccc2)nc1SCC(=O)c1cc2ccccc2oc1=O	-1	0	63*	.	-2	-1
CCCC(=O)Nc1ccc2c(c1)OC[C@H](C)N(Cc1nccs1)C[C@@H](C)[C@@H](OC)CN(C)C2=O	1	.	.	0	.	.
C=CCn1c(O)c(C=Nc2ccc(F)cc2)c(=O)[nH]c1=O	-2	-10	9	0	3	0
COc1cc2[nH]c(C(=O)Nc3ccc(F)cc3)cc2c(OC)c1OC	.	53*	.	1	-2	-3
CCOC(=O)N1CCN(S(=O)(=O)c2ccc(C(=O)NNc3nc4cc(C)cc(C)c4s3)cc2)CC1	0	0	10	.	3	3
Cc1cc(NCc2ccccc2)n2ncc(-c3ccccc3)c2n1	0	55*	-2	1	9	-4
CNc1n[nH]c(=S)s1	-1	21	-16	24*	-6	0
O=C(C[C@@H]1CC[C@@H]2[C@H](COC[C@H](O)CN2Cc2ccccc2F)O1)N[C@H]1CCN(Cc2ccccc2)C1	0	.	.	-1	.	.
CCOC(=O)N1CCN=C1SCc1ccc(Cl)c(Cl)c1	0	15	3	12*	1	-3
Cc1ccc(S(=O)(=O)Nc2ccc3c(c2)C(=O)N([C@@H](C)CO)C[C@@H](C)[C@@H](CN(C)C(=O)NC2CCCCC2)O3)cc1	-1	.	.	1	.	.
COCc1[nH]nc2c1C(c1cc(OC)c(O)c(OC)c1)C(C#N)=C(N)O2 (stereo not given)	.	1	195*	.	-8	0
CNc1oc(/C=C/c2ccccc2)nc1C#N	.	-5	1	.	-5	0
CO[C@@H]1CN(C)C(=O)c2ccc(NC(=O)C3CC3)cc2OC[C@H](C)N(C(=O)C2CCOCC2)C[C@@H]1C	5	.	.	0	.	.
C[C@H]1CN([C@@H](C)CO)S(=O)(=O)c2ccc(/C=C/c3ccccc3)cc2O[C@@H]1CN(C)C(=O)Nc1ccc(F)cc1	2	.	.	-2	.	.
COc1ccc(Br)cc1/C=N/Nc1cccc(C(=O)O)c1	.	8	-7	-2	11	5
O=C(Nc1ccccc1F)N1[C@@H]2CNC[C@H]1C2c1ccc(-c2cccnc2)cc1 (stereo not given in full)	.	.	.	-1	.	.
COC(=O)Nc1ccc(S(=O)(=O)Nc2ccc(C)cc2)cc1	.	41	.	.	.	.
Cc1ccc(C(=O)c2sc3nsc(C)c3c2N)cc1	.	12	62*	.	4	-1
Nc1ccc2nc(CCCCc3nc4ccccc4[nH]3)[nH]c2c1	1	52*	-1	7	-19	-2
CN1C(=O)c2cc(NC(=O)C3CC3)ccc2OC[C@@H]2O[C@H](CC(=O)NCc3cccc(F)c3)CC[C@@H]21	-1	.	.	.	.	.
O=C1CC(=O)N(Cc2ccco2)C(=O)N1	-3	14	-13	.	-10	4
CC(C)(C)c1ccc(OCCn2nc(C(=O)O)c3ccccc3c2=O)cc1	2	18	-6	-1	72*	-6
O=C(O)c1ccc(-c2nnc(-c3ccccc3)o2)cc1	-1	42	-1	13*	4	-1
CC(=O)c1sc2nc(-c3cccs3)cc(C(F)(F)F)c2c1N	-1	3	242*	.	1	-3
Cc1sc(NC(=O)c2sc3nc4c(C)cccc4cc3c2N)c(C#N)c1C	-1	13	-2	.	-1	-2
SMILES	Mtb BioA inh	VHR inh abs	MazF activator	TcdB inh	Yp Topo-I inh	FadD28 binding
O=C(Nc1ccccc1)c1ccc(NCCc2ccccc2)c([N+](=O)[O-])c1	.	14	+	0	4	-1
Cc1cc(N2CCN(C)CC2)ccc1NC(=O)c1cccc(S(=O)(=O)N2CCc3ccccc3C2)c1	-1	14	50*	0	-26	-3
Cc1noc(/C=C/c2ccco2)c1S(=O)(=O)N1CCC(C(=O)N(C)Cc2ccccc2)CC1	0	26	-2	.	-10	-4
Fc1ccc2[nH]c3c(N4CCc5ccccc5C4)ncnc3c2c1	3	20	8	1	-5	1
CCC(=O)Oc1ccc(C2NC(=O)c3ccccc3O2)cc1OC (stereo not given)	6	60*	-4	1	13	1
O=S(=O)(c1ccc(F)cc1)N1CC[C@@H]2[C@@H](CO)Nc3ccc(Br)cc3[C@@H]21	15	.	.	0	.	.
CN(C)C(=O)C[C@H]1CC[C@@H](NC(=O)NC2CCCC2)[C@@H](CO)O1	-4	.	.	-1	.	.
COC(=O)c1ccc(NC(=O)COC(=O)C2CCC2)cc1	.	.	5	0	21	-2
O=C1O[C@@H](c2ccccc2)[C@@H](c2ccccc2)N2[C@@H](c3ccc(OCCO)cc3)[C@]3(C(=O)Nc4ccc(C#CC5=CCCCC5)cc43)[C@@H](C(=O)NC[C@H](O)c3ccccc3)[C@H]12	-1	.	.	-1	.	.
CCOc1cccc(CN2CCC(CCC(=O)NC3CC3)CC2)c1O	-2	51*	-3	-3	-6	0
CC(C)c1nnc(NC(=O)CCC(=O)NCc2ccccc2Cl)s1	1	2	0	2	3	-3
C/C=C1\NC(=O)[C@H](CC(N)=O)N(C)C(=O)C([C@@H](C)O)NC(=O)C(CCCc2ccc(OC)cc2)NC(=O)[C@H](C(C)C)NC(=O)/C(=C\C)NC(=O)[C@H](O)[C@@H](C[C@@H](O)CCCCCCC)NC(=O)[C@H](C)NC(=O)CN(C)C(=O)[C@H](CCC(N)=O)NC1=O (stereo not given in full)	5	.	-2	1	31	11*
Clc1ccc(/C=N/NC2=Nc3cccc4cccc2c34)cc1	.	-13	16	.	-8	0
Cc1noc(C)c1S(=O)(=O)Nc1cccc2c1O[C@H](CN(C)Cc1ccc(C(=O)Nc3ccccc3N)cc1)[C@H](C)CN([C@H](C)CO)C2=O	.	.	.	-1	.	.
C/C(=N\N1C(C)CCCC1C)c1ccccc1O (stereo not given)	-2	53*	-2	0	-1	-1
Nc1ccc(S(=O)(=O)c2cc(O)c3ccccc3c2O)cc1	.	.	-3	0	-16	9.5*
CCCCNS(=O)(=O)c1ccc2nc(SCC(=O)Nc3ccccc3)[nH]c2c1	.	-4	-2	0	4	-5
C[C@H](CO)N1C[C@H](C)[C@H](CN(C)C(=O)C2CCC2)Oc2cc(-c3cncnc3)ccc2S1(=O)=O	1	.	.	0	.	.
Cn1ncc(Cl)c1C(=O)N/N=C/c1cccc(OC2CSC2)c1	.	6	3	23*	-6	1
Cn1c(CNC(=O)c2ccc(Cl)cc2)nnc1SCC(=O)Nc1sc2c(c1C#N)CCCC2	-2	33	106*	.	11	-4
C[C@H]1CN([C@@H](C)CO)C(=O)c2cc(C#CCN(C)C)cnc2O[C@@H]1CN(C)Cc1ccc(F)cc1	-2	.	.	-1	.	.
CCc1ccc(/C=C2/SC(=S)N(CCC(=O)Nc3ccc(C(=O)O)cc3)C2=O)cc1	-3	63	.	0	-1	0
COCc1[nH]nc2c1C(c1ccc(OC)c(OC)c1)C(C#N)=C(N)O2 (stereo not given)	3	21	5	.	6	0

Bioassay records (PubChem BioAssay)
